High-throughput results (PubChem)
Shiga inhibitor: A qHTS for Small Molecule Inhibitors of Shiga Toxin; Vero cells, Shiga toxin protein synthesis inhibition reporter; inhibition, % at 38.7 µM; 290,000 compounds, 9.2% hits; AID 2315, 2010; in the data active means inhibition mostly above about 28%, no sharp cut-off; inactive means mostly below about 43%
Pf growth 48h: Primary qHTS for delayed death inhibitors of the malarial parasite plastid, 48 hour incubation | P. falciparum luciferase growth in erythrocytes, 48 h | Potency, µM (series often up to 28.7 µM), hits mostly inhibitors | 310,000 compounds, 5.9% hits
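Luminescence readout; reporter = integrated firefly luciferase in P. falciparum. RBC culture at 2% hematocrit, 0.1% parasitemia final, 37 C/5% CO2; decreased signal taken as growth inhibition.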
CHX counter: Cycloheximide Counterscreen for Small Molecule Inhibitors of Shiga Toxin | 300,000 compounds, 12% hits | max response, % | cell reporter, cycloheximide protein synthesis inhibition counterscreen | AID 2314, 2010; in the data active means max response mostly above about 13%, no sharp cut-off; inactive means mostly below about 14%; further: read at 38.3 µM for the half of the compounds with a filed dose
Pf growth 96h: Primary qHTS for delayed death inhibitors of the malarial parasite plastid, 96 hour incubation; 320,000 compounds, 6.9% hits; Potency, µM (top dose mostly 28.7 µM), usual class: inhibitors; P. falciparum luciferase reporter growth, 96 h; AID 504834, 2011
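Infected RBCs, 2% Hct / 0.05% parasitemia final; luciferase-reporter P. falciparum; cpd 96 h, 37 C, 5% CO2; luciferase detection reagent; luminescence.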
Large screens that a line does not name were inactive. The list is not random: actives were taken first. Their share in the collection is about 21%. Unless noted, the call rests on the fitted dose curve; in most records, active means well fitted inhibition curve with a large enough effect; inconclusive means small, poorly fitted or top-dose-only effect, or another doubt; inactive means no such curve, though single readings can be large or run the other way.

O=C(c1ccccc1)c1ccc(OC(=O)N2CCOCC2)cc1	CHX counter 36.4, Pf growth 96h inconclusive
COCCSc1ccccc1C(=O)NCc1ccco1	none
Cc1onc(-c2ccc(Cl)cc2Cl)c1-c1csc(N/N=C/c2ccccc2Cl)n1	Pf growth 48h 6.57µM, Pf growth 96h inconclusive
NC(=S)NN=C(Cc1ccccc1)Cc1ccccc1	Pf growth 48h inconclusive, Pf growth 96h inconclusive
COc1ccccc1Nc1nc2ccccc2n1C	Shiga inhibitor 66, CHX counter 30
CCCc1nc2sc3ccccc3c(=O)c2c(=O)n1Cc1ccc(OC)cc1	Pf growth 48h inconclusive, Pf growth 96h 10.4µM
Cc1ccc(OCc2nnc(SCC(=O)N3C(C)CCCC3C)o2)cc1 (stereo unspecified)	none
Nc1cc(C(=O)N/N=C/c2cccc([N+](=O)[O-])c2)n[nH]c1=O	none
Cn1c(=O)c2c(SCC(=O)N3CCCCC3)nc(-c3ccccc3F)nc2n(C)c1=O	none
Cc1cc(NC(=O)CSCC(=O)N(c2ccc(F)cc2)C(C(=O)NC2CCCCC2)c2ccc(O)c(O)c2)no1 (stereo unspecified)	Pf growth 48h inconclusive, Pf growth 96h 14.7µM
CCN(CC)S(=O)(=O)c1cc(NC(=O)C(C)N(C)CC(=O)Nc2c(C)cccc2C)ccc1C (stereo unspecified)	Pf growth 48h 11.7µM, Pf growth 96h 11.7µM
Cc1nc2c(c(=O)c3ccccc3n2C)c(=O)n1-c1ccccc1	Pf growth 48h inconclusive, Pf growth 96h inconclusive
CC1CCN(S(=O)(=O)c2ccc3c(c2)N(CC(=O)NCCCN2CCCC(C)C2)C(=O)CO3)CC1 (stereo unspecified)	Pf growth 96h 11.7µM
O=C(O)CCCCCN1C(=O)C(O)=C(C(=O)/C=C/c2ccccc2)C1c1ccccc1[N+](=O)[O-] (stereo unspecified)	CHX counter 14, Pf growth 96h 9.3µM
CCCCOc1ccc(/C=C/C(=O)NC2=Nc3ccccc3NC(C)=C2C(=O)OCC)cc1OC	Pf growth 48h inconclusive, Pf growth 96h 10.4µM
CN1/C(=C/C2CC(=O)N(c3ccc([N+](=O)[O-])cc3)C2=O)C(C)(C)c2ccccc21 (stereo unspecified)	Pf growth 96h inconclusive (no result: Pf growth 48h)
COC(CNC(=O)c1cn(C)c2ccc(S(=O)(=O)N3CCOCC3)cc2c1=O)OC	Pf growth 96h 9.28µM
CCOC(=O)c1c(NC(=O)CN2CCN(C)CC2)sc(C(=O)Nc2ccccc2)c1C	Pf growth 48h 13µM, CHX counter 28
O[C@@H]1COC2[C@@H](O)CO[C@@H]21 (stereo partly specified)	none (no result: Pf growth 48h, Pf growth 96h)
O=C1C2=C(Nc3ccccc3SC2c2ccco2)c2ccccc21 (stereo unspecified)	Shiga inhibitor 78.1, Pf growth 48h 0.329µM, CHX counter 32.9
O=C(c1ccc(Cl)c(Cl)c1)c1cnc(Nc2ccccc2)s1	none
COc1ccc(Cl)c2sc(N(CCN(C)C)C(=O)c3ccc4c(c3)OCCO4)nc12	Pf growth 96h inconclusive (no result: Shiga inhibitor, CHX counter)
CCCCCn1c(CN2CCN(Cc3ccccc3)CC2)nc2c1c(=O)n(C)c(=O)n2C	Pf growth 48h 8.3µM, Pf growth 96h inconclusive
CN(Cc1nc(-c2ccc(Cl)cc2)no1)C(=O)c1ccco1	CHX counter 12.2
CC1Cc2cc(S(=O)(=O)N3CCCC(C(=O)N4CCCCC4)C3)ccc2N1C(=O)C1CC1 (stereo unspecified)	Pf growth 48h 13µM, Pf growth 96h 13µM
COc1ccc(NC(=O)CN(C)C(=O)CNC(=O)c2ccc(C)s2)cc1	none (no result: Shiga inhibitor, CHX counter)
COc1ccc(N2CCN(C(=O)CCCn3c(=O)c4cccn4c4cccnc43)CC2)cc1	Pf growth 48h 11.7µM
COc1cccc(Nc2nnc(SCC(=O)N3CCOCC3)s2)c1	Pf growth 48h inconclusive, CHX counter 16.3
Cc1ccc2c(c1)cc(C(=O)N[C@@H](Cc1ccccc1)C(=O)O)n2C	none
Nc1ccc(CCn2ccnc2)cc1	Pf growth 48h inconclusive, Pf growth 96h inconclusive
O=C(Nc1nc(-c2ccccn2)cs1)c1cccc(-n2cnnn2)c1	Pf growth 48h 1.17µM, Pf growth 96h 0.928µM
CCOc1ccc(S(=O)(=O)N2CCN(C(=O)c3cc(S(=O)(=O)N4CCOCC4)ccc3C)CC2)cc1	Pf growth 48h 8.28µM, Pf growth 96h 3.7µM (no result: Shiga inhibitor, CHX counter)
C/C(=N\NC(=O)c1c(Cl)cnn1C)c1ccc(NC(=O)c2ccncc2)cc1	CHX counter 16
Cc1nnc(SCC(=O)Nc2ccc(Cl)cn2)s1	none
CCOCCCNc1nc(C)nc2c1nnn2Cc1c(F)cccc1Cl	Pf growth 48h inconclusive
COCCN(C(=O)c1ccc(N2CCCC2=O)cc1)c1c(N)n(Cc2ccccc2)c(=O)[nH]c1=O	none (no result: Shiga inhibitor, CHX counter)
COc1ccc(Nc2nc(-c3ccc(OC)cc3)cs2)cc1	Shiga inhibitor 70.1, CHX counter 63.2
Cc1cccc(-c2nc(Nc3ccc(N4CCOCC4)cc3)c3ccccc3n2)c1	Pf growth 48h 9.3µM, Pf growth 96h inconclusive
COc1ccc2ccccc2c1/C=N/NC(=O)c1ccccc1F	CHX counter 11, Pf growth 96h inconclusive
CCOC(=O)C1CCN(C(=O)COC(=O)CSc2ccc(C(N)=O)cc2[N+](=O)[O-])CC1	none
O=C(Cc1ccc(F)cc1)Nc1nccs1	Pf growth 48h inconclusive, Pf growth 96h inconclusive
COc1cc(NC(=O)c2c3c(nc4ccccc24)CCC3)cc(OC)c1	Pf growth 96h inconclusive
c1ccc2c(Nc3ccc(N4CCOCC4)cc3)nc(N3CCOCC3)nc2c1	Pf growth 48h inconclusive
Cc1cccc(C)c1NC(=O)CN(C)C(C)C(=O)Nc1ccccc1-c1ccccc1 (stereo unspecified)	Pf growth 48h inconclusive, Pf growth 96h inconclusive
Clc1ccc(CN2CCSCC2)c(Cl)c1	none
Cn1ncc(Cl)c1C(=O)Nc1ccncc1	Pf growth 96h inconclusive
CCOP(=O)(c1ccccc1)C(O)c1ccc(F)cc1 (stereo unspecified)	Pf growth 96h 7.38µM
CCn1c(SCC(=O)Nc2ccc3c(c2)OCCO3)nnc1-c1ccco1	none
CC(=O)N(C)c1ccc(NC(=S)NCC(C)C)cc1	CHX counter 15.2
CCN(CC)CCCN1C(=O)CSC1c1ccc([N+](=O)[O-])cc1 (stereo unspecified)	none
CCCCN(C(=O)C(C)Oc1ccc(Cl)cc1)c1c(N)n(CCCC)c(=O)[nH]c1=O (stereo unspecified)	none (no result: Shiga inhibitor, CHX counter)
Cn1cc(S(=O)(=O)N2CCc3ccccc32)cc1C(=O)Nc1ccc(Cl)cc1	Pf growth 48h 13.1µM
CCOC(=O)CC1CCCCN1C(=O)CCCn1nnnc1CN1CCOCC1 (stereo unspecified)	none
CCOC(=O)C1CCN(Cc2ccc(OC)c(OCc3ccccc3)c2)CC1	Pf growth 96h 12µM
N#CCCS(=O)(=O)c1nnnn1-c1ccccc1	Pf growth 48h inconclusive, CHX counter 18.9
O=C(Nc1nccs1)c1ccc(Cl)nc1	none
CCN1CCN(C(C(=O)NC2CCCC2)c2ccc(Cl)cc2)CC1 (stereo unspecified)	Pf growth 96h 11.7µM (no result: Pf growth 48h)
COc1ccc(/C=C/C(=O)c2oc3ccc(F)cc3c2C)cc1	Pf growth 48h inconclusive
COc1ccc(C(CNC(=O)c2oc3cc(C)c(Cl)cc3c2C)N2CCCCC2)cc1 (stereo unspecified)	Pf growth 48h 5.22µM
c1ccc(-c2ncc3ccccn23)cc1	Pf growth 48h inconclusive, CHX counter 15, Pf growth 96h inconclusive
CCC1(c2ccc(Cl)cc2)NC(=S)N(c2ccccc2)N1 (stereo unspecified)	CHX counter 13.8
O=C(Cn1cc([N+](=O)[O-])ccc1=O)NCc1ccc(Cl)cc1Cl	Shiga inhibitor 24, CHX counter 33
Cc1ccc(NC(=O)CC(=O)c2ccccc2)cc1C	Shiga inhibitor 101, CHX counter 34
COc1cc(OC)cc(C(=O)NNC(=O)CN2C(=O)NC(C)(c3ccccc3)C2=O)c1 (stereo unspecified)	Pf growth 48h inconclusive (no result: Shiga inhibitor, CHX counter)
